Only some compounds are listed: those with a hit (about 2.4% of all), similar ones and a draw of the others.
CHRM1 agonist: agonists of human M1 muscarinic receptor; P11229; CHO-K1 hM1, Fluo-8 calcium fluorescence, agonist mode; 0% DMSO, 100% acetylcholine EC100; activation, % at 3 µM; 360,000 compounds, 0.33% hits;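 active = activation above the run's mean compound activation plus 3 SD, cut at about 16% in these data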;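 also: peak over basal fluorescence ratio within a 140 s kinetic read after compound addition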
Target sequence (P11229 whole entry, looked up): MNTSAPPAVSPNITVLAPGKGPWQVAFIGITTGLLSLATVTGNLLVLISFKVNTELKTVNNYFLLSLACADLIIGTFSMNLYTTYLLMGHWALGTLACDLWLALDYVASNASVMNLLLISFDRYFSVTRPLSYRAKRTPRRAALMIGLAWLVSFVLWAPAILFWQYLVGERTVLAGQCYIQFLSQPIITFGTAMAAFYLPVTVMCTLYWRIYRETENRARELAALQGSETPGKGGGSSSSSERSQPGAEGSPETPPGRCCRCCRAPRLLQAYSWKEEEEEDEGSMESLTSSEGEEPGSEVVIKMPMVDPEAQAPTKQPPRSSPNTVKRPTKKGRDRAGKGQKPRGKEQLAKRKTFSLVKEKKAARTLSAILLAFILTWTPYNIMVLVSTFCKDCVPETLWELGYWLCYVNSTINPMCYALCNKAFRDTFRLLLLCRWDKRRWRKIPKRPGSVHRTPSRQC
CHO-K1 Ca PAM: counter-screen for M1 PAMs: effect in parental CHO-K1 cells; AID 602247; 360,000 compounds, 0.02% hits; ATP EC20, Fluo-8 calcium fluorescence; 0% at ATP EC20, 100% at ATP max; activation, % at 3 µM;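 active = activation above the run cutoff, the mean activation of all test compounds plus 3 SD, cut at about 40% in these data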;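 also: peak over basal fluorescence ratio in a 140 s read after ATP addition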
M1 ag parental: counter-screen for M1 agonists: effect in parental CHO-K1 cells; activation, % at 3 µM; Fluo-8 calcium fluorescence; scaled to maximal ATP response, vehicle zero; AID 602248; 360,000 compounds, 0.48% hits; in the data active = activation above about 15%;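 also: untransfected CHO-K1 host cells lacking M1 receptor as counterscreen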
CHO-K1 Ca antag: counter-screen for M1 antagonists: effect in parental CHO-K1 cells; AID 602250; inhibition, % at 3 µM; 360,000 compounds, 0.6% hits; ATP-induced calcium, Fluo-8 fluorescence;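 active = inhibition above a per-plate cutoff, the plate's mean sample inhibition plus 3 SD, cut at about 24% in these data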
M1 antag: antagonists of human M1 muscarinic receptor | 360,000 compounds, 1.3% hits | inhibition, % at 3 µM | CHO-K1 hM1, Fluo-8 calcium fluorescence, ACh EC80 antagonist | P11229 | AID 588852;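 active = percent inhibition above its own plate's cutoff, namely the mean of that plate's compound wells plus 3 SD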;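 also: peak over basal fluorescence ratio during 140 s after agonist addition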
CHRM1 PAM: potentiates human M1 receptor response to acetylcholine | P11229 | CHO-K1 hM1, Fluo-8 calcium fluorescence, ACh EC20; 0% = ACh EC20, 100% = maximal ACh | activation, % at 3 µM | 360,000 compounds, 0.088% hits | AID 588819; in the data active = activation above about 19%, passing the limit was not always enough
Hits are given with their value; n = inactive.

SMILES	CHRM1 agonist	CHO-K1 Ca PAM	M1 ag parental	CHO-K1 Ca antag	M1 antag	CHRM1 PAM
Cc1cc(/C=N/n2cnnc2)c(C)n1-c1ccc(OCc2ccc(F)cc2)cc1	n	n	n	n	45.7	n
Cc1ccc(N/N=C(\C#N)C(N)=S)c(C)c1	n	n	n	n	n	n
CCOC(=O)CSc1nnc2cc(C)c3ccccc3n12	n	n	n	n	n	19
COc1ccc(NC(=S)N2CCC(C(=O)c3ccc(Cl)cc3)CC2)cc1	n	n	n	n	n	n
O=C(CCN1CCN(c2ccc([N+](=O)[O-])cc2)CC1)c1ccc(Cl)cc1	n	n	n	n	38	n
Cn1c(SCC(=O)NCCc2ccccc2)ncc(C(=O)Nc2ccc(F)cc2)c1=O	n	n	n	n	n	n
N#CC1(NC(=O)COC(=O)/C=C/c2ccc3ccccc3n2)CCCCC1	n	n	n	n	n	n
CCOC(=O)N1CCC(NCCNC(=O)c2ccc(Cl)cc2)CC1	21.6	n	n	n	n	n
c1ccc(-c2csc3ncnc(NCC4COc5ccccc5O4)c23)cc1 (stereo not drawn)	n	n	n	n	n	n
COc1ccc(C)cc1NC(=O)CNc1ccccc1CN(C)C1CCCCC1	n	n	n	n	50.8	n
CCN(CC)S(=O)(=O)c1cccc(NC2=NCCCCC2)c1	n	n	n	n	26.8	n
CC(=O)N1CCSc2ccc(S(=O)(=O)Nc3ccc(C)cc3)cc21	n	n	n	n	n	n
Cc1cccc(C)c1NC(=O)CN(C)C(=O)CN1C(=O)NC2(CCCC2)C1=O	n	n	n	n	n	n
COc1ccc(CCNc2nc3ccccc3n3nnnc23)cc1OC	n	n	n	27	n	n
CC(C)NC(=O)c1ccc(CN2CCc3ccccc3C2)cc1	n	n	n	n	45	n
O=C(c1ccccc1)c1sc(N2CCOCC2)nc1-c1ccccc1	n	n	n	n	n	n
NS(=O)(=O)c1ccc(N2C(=O)C(=O)/C(=C(/O)c3ccccc3)C2c2ccc(Cl)cc2)cc1 (stereo not drawn)	n	n	n	n	n	n
O=C(Nc1c(F)cccc1F)c1cnc(N2CCN(c3ccccn3)CC2)c2ccccc12	n	n	n	30	n	n
COc1cc2oc(=O)cc(-c3ccc(-c4ccc(CO)cc4)cc3)c2c(OC)c1OC	n	n	n	n	n	n
O=C1NC(Cc2ccc(O)cc2)c2nc3cc(F)c(F)cc3c(=O)n2-c2cc3ccccc3cc21 (stereo not drawn)	n	n	n	35	n	n
CC[C@@H]1[C@H]2CCCC(=O)N3CC[C@@H](C[C@H]1O)[C@@H]23	n	n	n	n	n	n
CCCc1nnc(NC(=O)Cn2c(=O)oc3ccccc32)s1	n	n	n	n	n	n
CCC1(c2ccccc2)NC(=O)N(CC(=O)Nc2ccc(OC)nc2)C1=O (stereo not drawn)	n	n	n	n	n	n
O=C(O)c1ccccc1-c1ccc(/C=C/c2cc(C(F)(F)F)[nH]c(=O)n2)o1	n	n	26	n	n	n
COc1ccc(NS(=O)(=O)c2cc3c4c(c2)CCN4C(=O)CC3)cc1OC	n	n	n	n	n	n
SMILES	CHRM1 agonist	CHO-K1 Ca PAM	M1 ag parental	CHO-K1 Ca antag	M1 antag	CHRM1 PAM
COc1cccc(-c2nc(CS(=O)(=O)CC(=O)NCc3ccccc3)c(C)o2)c1	n	n	n	n	n	n
O=C1c2cccc3c(N4CCCCC4)ccc(c23)C(=O)N1c1ccccc1O	40	n	36	30	44	n
CCc1nc2ccc(C(=O)Nc3cc(-c4ccccc4)ccc3OC)cn2c1N(C=O)CCC(C)C	n	n	n	n	n	n
COC(=O)Cn1c(=NC(=O)C(C)C)sc2c(C)cc(C)cc21	n	n	n	30	n	n
Cc1ccccc1NC(=O)c1sc2nc[nH]c(=O)c2c1C	n	n	n	24	n	n
CN1CCCC(OC(=O)c2ccc(Cl)cc2)C1 (stereo not drawn)	n	n	n	n	n	n
